PLCb3 inh: inhibitors of human phospholipase C beta3. inhibition, % at 12.2 µM. Purified PLC-beta3, fluorogenic substrate, fluorescence. AID 720704. Q01970. hit rate 0.18% among 370,000; in the data active means inhibition above about 11%;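 further: 0% = median of compound wells on plate and 100% = full blocker control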
PLCg1 inh: blocks human PLC-gamma1 enzyme activity; P19174; purified PLC-gamma1, fluorogenic substrate, fluorescence; inhibition, % at 12.2 µM; hit rate 0.84% among 370,000; in the data active means inhibition above about 9.5%
Target sequence (P19174 whole entry, looked up): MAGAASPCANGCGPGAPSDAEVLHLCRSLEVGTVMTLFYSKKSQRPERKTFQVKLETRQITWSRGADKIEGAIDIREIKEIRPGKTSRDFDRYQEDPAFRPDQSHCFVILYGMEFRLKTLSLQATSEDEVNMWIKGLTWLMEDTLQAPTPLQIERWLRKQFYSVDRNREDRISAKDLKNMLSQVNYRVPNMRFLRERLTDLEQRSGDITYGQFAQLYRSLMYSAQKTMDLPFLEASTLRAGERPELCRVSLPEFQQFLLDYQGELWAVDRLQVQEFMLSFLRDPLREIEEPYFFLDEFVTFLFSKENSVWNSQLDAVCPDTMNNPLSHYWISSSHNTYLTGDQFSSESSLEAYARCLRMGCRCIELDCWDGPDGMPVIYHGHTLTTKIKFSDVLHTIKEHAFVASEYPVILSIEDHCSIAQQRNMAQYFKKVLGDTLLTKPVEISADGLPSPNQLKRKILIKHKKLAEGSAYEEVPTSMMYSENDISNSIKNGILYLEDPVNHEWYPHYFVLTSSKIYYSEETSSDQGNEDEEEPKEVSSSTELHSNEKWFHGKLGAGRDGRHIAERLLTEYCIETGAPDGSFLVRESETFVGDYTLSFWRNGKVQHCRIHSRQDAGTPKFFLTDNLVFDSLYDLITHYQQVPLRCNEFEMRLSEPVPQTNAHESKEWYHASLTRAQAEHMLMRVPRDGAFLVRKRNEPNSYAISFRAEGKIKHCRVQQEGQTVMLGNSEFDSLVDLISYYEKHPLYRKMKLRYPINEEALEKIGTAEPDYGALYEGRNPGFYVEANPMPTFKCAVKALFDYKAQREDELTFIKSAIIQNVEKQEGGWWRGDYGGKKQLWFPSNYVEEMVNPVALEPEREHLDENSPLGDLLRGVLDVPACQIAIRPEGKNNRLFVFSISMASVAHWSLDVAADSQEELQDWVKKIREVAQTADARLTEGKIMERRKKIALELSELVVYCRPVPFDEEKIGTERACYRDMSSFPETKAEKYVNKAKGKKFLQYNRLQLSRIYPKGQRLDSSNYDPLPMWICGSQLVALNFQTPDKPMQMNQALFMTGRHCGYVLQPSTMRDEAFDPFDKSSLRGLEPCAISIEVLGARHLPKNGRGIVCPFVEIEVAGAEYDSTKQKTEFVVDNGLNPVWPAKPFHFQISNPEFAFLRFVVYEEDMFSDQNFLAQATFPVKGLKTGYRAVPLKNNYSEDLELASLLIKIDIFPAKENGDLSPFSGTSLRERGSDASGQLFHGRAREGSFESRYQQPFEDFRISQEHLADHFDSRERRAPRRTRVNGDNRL
KLK7 zymogen act: activators of human kallikrein-7 zymogen; P49862; purified proKLK7, EDANS-DABCYL substrate fluorescence; 100% is mature enzyme control, 0% vehicle; activation, % at 7 µM; hit rate 0.9% among 370,000;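 active means activation above the mean of all tested compounds plus 3 SD, computed per campaign excluding outliers beyond control limits, cut at about 13% in these data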
ADAM17 inh: inhibitors of human ADAM17 | recombinant ADAM17, EDANS/DABCYL FRET peptide cleavage | inhibition, % at 6.95 µM | hit rate 0.83% among 370,000 | AID 720648;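 active means inhibition above the mean of compounds lying between control limits plus 3 SD, set per campaign, cut at about 8.5% in these data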;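 further: 0% = DMSO-only wells as the low control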
ADAM10 inh: inhibits human ADAM10; hit rate 0.62% among 370,000; recombinant ADAM10, EDANS/DABCYL FRET peptide cleavage, 3 h; inhibition, % at 7 µM; AID 720582;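 active means inhibition above a per-campaign cutoff equal to the mean of compounds falling between control-based bounds plus 3 SD, cut at about 20% in these data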;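 further: 0% = DMSO wells while the 100% control is not disclosed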
KLK7 act conf: proKLK7 activation, confirmation; purified proKLK7, EDANS-DABCYL substrate fluorescence; scaled: vehicle 0, mature enzyme 100; hit rate 68% among 3,200; activation, % at 7 µM; shares compounds with KLK7 zymogen act;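 active means activation, as change over the incubation, above the mean of all tested compounds plus 3 SD, cut at about 13% in these data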
EDANS interfere: optically interferes with EDANS-DABCYL signal, flagging KLK7 hits | activation, % at 7 µM | AID 686952 | shares compounds with KLK7 zymogen act | hit rate 80% among 3,200 | EDANS-DABCYL substrate fluorescence interference, no enzyme, 4 h; solvent 0%, active enzyme control 100%;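 active means activation above the all-compound mean plus 3 SD, ignoring values outside control-based bounds, cut at about 4.8% in these data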;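 further: value is the 4 h activation minus the activation read at time zero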
K7 EDANS ctr: EDANS fluorescence interference in dose response, no enzyme; shares compounds with KLK7 zymogen act; EDANS-DABCYL peptide fluorescence interference; EC50, µM; hit rate 20% among 250;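 active means compounds that raise the fluorescence signal in this interference counterscreen, with EC50 at or below 10 µM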;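 further: intact quenched peptide substrate alone read at 355 nm excitation and 520 nm emission; signal is fluorescence gain from T0 to T4 after four hours at room temperature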
An asterisk follows results filed as active; i = inactive; x = no result shown. This is a sample that favours compounds with a hit; in the whole collection about 2.9% have one here.

SMILES	PLCb3 inh	PLCg1 inh	KLK7 zymogen act	ADAM17 inh	ADAM10 inh	KLK7 act conf	EDANS interfere	others
CCN1C(=O)c2cccc3c(S(=O)(=O)NCc4ccccc4)ccc1c23	i	i	34*	-178	i	-35	-30
CCc1cc2c(=O)c(-c3nc4ccccc4n3C)coc2c(CN2CCCCC2)c1O	-448	-351	13*	-68	-174	7	8.8*
COc1cccc(/C=N/N2CCN(C)CC2)c1	-2	0	0	-2	-3	x	x
OCc1ccc(-c2cncc3nccn23)cc1	-328	-246	23*	i	i	27*	27*
Cc1c(OC(=O)CNC(=O)OC(C)(C)C)ccc2c3c(c(=O)oc12)CCC3	i	i	418*	i	i	463*	485*
Cc1cc(-c2ccc(C(=O)O)s2)cnc1N	i	i	31*	i	i	61*	70*
CCCCCCNC(=O)C1CSCCS(=O)(=O)N1Cc1ccc(OC)cc1 (stereo not given)	1	-1	1	-5	-9	x	x
COC(=O)c1cc(N2CCN(C)CC2)nc2ccccc12	i	-396	61*	-101	-269	15*	13*
COc1ccc(NS(=O)(=O)c2ccc(O)c(C(=O)OCC(=O)NC(C)C3CC4CCC3C4)c2)cc1 (stereo not given)	-8	-1	0	-6	-5	x	x
Cc1sc(-c2ccccn2)nc1OC(=O)c1ccc(Cl)c(Cl)c1	8	8	0	1	5	x	x
CN1CCCN(C(=O)CNC(=O)c2ccc(Cl)cc2Cl)CC1	5	2	1	1	2	x	x
CN(C(=O)c1cnccn1)c1nnc(-c2cnccn2)s1	-140	-117	20*	-13	-21	38*	42*
CN(C(=O)c1cccc(NC(=O)Cc2ccc(NC(=O)C3CCN(C(=O)C4CCCCC4)CC3)cc2)c1)C1CCCC1	1	1	0	0	-3	x	x
COC(=O)[C@@]12CCCCC=C1N(CCc1ccc(Cl)cc1)C(=O)[C@H]2CC(=O)NCc1cccc(C(F)(F)F)c1	-2	0	0	4	9	x	x
COc1ccc(NC(=O)N(C)[C@H]2C[C@H]3c4[nH]c5ccccc5c4CCN3C(=O)[C@H]2[C@H](C)O)cc1	i	i	88*	i	i	8	9.5*
O=S1(=O)c2c(cccc2N2CCSCC2)Oc2ccccc2CN1Cc1cn(Cc2cccc(C(F)(F)F)c2)nn1	-7	-5	-5	3	2	x	x
Cn1c(CO)nc2cc(N)ccc21	-12	-11	1	-4	-6	x	x
Nc1ccc(-c2nc3c(ccc4ccccc43)[nH]2)cc1	i	i	54*	i	i	74*	74*
O=[n+]1cc(-c2cc3ccccc3o2)n([O-])c2c1CCCC2	i	-386	15*	-45	-162	12	18*
COc1ccccc1N1C(=O)S/C(=C\c2cc(C)n(C)c2C)C1=O	-23	-24	24*	1	1	32*	80*
CCCC1NC(C(=O)O)Cc2c1[nH]c1ccccc21 (stereo not given)	-235	-217	13*	-117	-323	8	7.6*
CCCN(CC(=O)Nc1ccccc1OC)C(=O)C1=COCCO1	-3	3	1	-2	-6	x	x
CCN(CC)c1ccc2ccc(=O)oc2c1	i	i	11	-217	i	x	x
Cc1c(Cc2ccccc2)c(=O)oc2c(CN(C)C)c(O)c(Cl)cc12	i	i	48*	i	i	68*	67*
CCN1C(=O)c2cccc3c(S(=O)(=O)Nc4ccccc4OC)ccc1c23	-33	-33	1	-1	-3	x	x
SMILES	PLCb3 inh	PLCg1 inh	KLK7 zymogen act	ADAM17 inh	ADAM10 inh	KLK7 act conf	EDANS interfere	others
C[C@@H]1CCN(C2CC2)S(=O)(=O)c2ccc(N3CCC[C@@H]3C)cc2O1	-4	-1	0	-19	0	x	x
COC(=O)CNC(=O)[C@H](Cc1ccccc1)NC1(C(=O)NCCc2c[nH]c3ccccc23)CCCCC1	1	5	x	4	6	x	x
Cn1c2nc(=O)[nH]c(=O)c-2cc2ccccc21	i	i	70*	i	i	67*	65*
COc1ccc(-c2ccc3c(n2)CCCN3Cc2ccccc2C(F)(F)F)cc1	i	i	18*	-333	i	15*	13*	K7 EDANS ctr=i
COC(=O)[C@@]12C[C@@H](CC(=O)NCc3cccc4ccccc34)C(=O)N(Cc3ccco3)C1=CCC(C)(C)C2	6	1	0	6	16	x	x
CSCC[C@H](NC(=O)OC(C)(C)C)c1nnc(SCc2ccc(F)cc2)o1	0	0	1	0	8	x	x
C/C(=C/c1nc(N)n(Cc2ccccc2)c1Cc1ccccc1)Cn1[nH]c(=O)n(-c2ccccc2)c1=O	-1	0	0	0	0	x	x
CCn1c(CNc2ccc(Cl)cc2)nnc1SCC(=O)NCc1ccccc1	-3	-1	0	-9	1	x	x
Cc1cccc(Oc2nccc(C(F)(F)F)c2C(=O)Nc2ccc(F)cc2F)c1	-1	7	0	2	5	x	x
CCCCN1C2=C(C(=O)CC(C)(C)C2)C(c2ccccc2)C2=C1c1ccccc1C2=O (stereo not given)	1	-2	0	-5	-1	x	x
CC(=O)Oc1ccc2c(=O)c(N3C(=O)c4ccccc4C3=O)c(C)oc2c1	-113	-100	151*	-79	-230	166*	164*
CCOC(=O)c1cnn(-c2sc(C(=O)OCC)c(C)c2C(=O)OCC)c1N	-187	-166	18*	-9	-31	1	1
COc1ccc(S[C@]2(C(=O)N3CCOCC3)CC(=O)N(c3ccc(Cl)cc3)[C@@H]2c2ccc(OC)cc2)cc1	0	3	0	3	12	x	x
O=C(O)CCc1nn2c3ccccc3nc2n(CCN2CCCCC2)c1=O	-273	-219	57*	-67	-226	15*	13*	K7 EDANS ctr=i
COC(=O)[C@@H](CC(C)C)CP(=O)(OC)[C@@H](C)NC(=O)OCc1ccccc1 (stereo not given in full)	0	-1	0	-4	-1	x	x
CC(C)NCC(O)c1ccc(O)c(O)c1 (stereo not given)	-1	-2	35*	-10	-13	46*	51*
CCOC(=O)C1CCN(c2cc3c(cc2NC(=O)c2cc(OC)ccc2Br)n(C)c(=O)n3C)CC1	i	i	19*	-19	-70	25*	31*
CC1CCN(CCCNC(=O)c2cc3c(s2)-c2ccccc2OC3)CC1	i	i	75*	i	i	74*	74*
